The values below come from the supplement of paper PMC11732987, “Enantioselective OTUD7B fragment discovery through chemoproteomics screening and high-throughput optimisation” (Communications Chemistry, 2025).

Values without a mark were called inactive.

Holding throughout (assay): log2 ratio of Biotin-Ahx-Ub-VS probe labelling (fragment/DMSO); higher = less target engagement (more negative = stronger competition), active = hit call of the paper (q ≤ 0.05, log2 ratio ≤ -1)
Holding throughout (conditions): compound concentration: 200 uM; treatment time: 3 h

One assay concerns the target T1, OTUD6B (UniProt Q8N6M0).
T1 sequence (whole entry): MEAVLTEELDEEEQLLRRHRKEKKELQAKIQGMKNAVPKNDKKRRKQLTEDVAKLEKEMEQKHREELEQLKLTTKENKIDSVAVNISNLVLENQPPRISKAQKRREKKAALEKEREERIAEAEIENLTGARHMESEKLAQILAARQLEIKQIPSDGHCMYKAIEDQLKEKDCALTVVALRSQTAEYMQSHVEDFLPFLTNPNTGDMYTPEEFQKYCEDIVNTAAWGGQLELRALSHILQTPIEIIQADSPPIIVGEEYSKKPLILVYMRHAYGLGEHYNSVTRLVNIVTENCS
The method in brief:
(§1)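 HEK293T lysate in Tris/CHAPS/IGEPAL buffer with protease inhibitors (495 µg per sample) was given fragment at 200 µM or vehicle for 3 h, in triplicate. It then received Biotin-Ahx-Ub-VS at 0.5 µM final for 1 h. Labelled DUBs were NeutrAvidin-enriched, digested with LysC and trypsin, and run by diaPASEF LC-MS/MS. Values are average log2 fragment/vehicle ratios by unpaired t-test on global-median-normalised Spectronaut quantities of proteins with ≥2 unique peptides.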

The target in another assay is T2, OTUD7B (UniProt Q6GQQ9).
T2 sequence (whole entry): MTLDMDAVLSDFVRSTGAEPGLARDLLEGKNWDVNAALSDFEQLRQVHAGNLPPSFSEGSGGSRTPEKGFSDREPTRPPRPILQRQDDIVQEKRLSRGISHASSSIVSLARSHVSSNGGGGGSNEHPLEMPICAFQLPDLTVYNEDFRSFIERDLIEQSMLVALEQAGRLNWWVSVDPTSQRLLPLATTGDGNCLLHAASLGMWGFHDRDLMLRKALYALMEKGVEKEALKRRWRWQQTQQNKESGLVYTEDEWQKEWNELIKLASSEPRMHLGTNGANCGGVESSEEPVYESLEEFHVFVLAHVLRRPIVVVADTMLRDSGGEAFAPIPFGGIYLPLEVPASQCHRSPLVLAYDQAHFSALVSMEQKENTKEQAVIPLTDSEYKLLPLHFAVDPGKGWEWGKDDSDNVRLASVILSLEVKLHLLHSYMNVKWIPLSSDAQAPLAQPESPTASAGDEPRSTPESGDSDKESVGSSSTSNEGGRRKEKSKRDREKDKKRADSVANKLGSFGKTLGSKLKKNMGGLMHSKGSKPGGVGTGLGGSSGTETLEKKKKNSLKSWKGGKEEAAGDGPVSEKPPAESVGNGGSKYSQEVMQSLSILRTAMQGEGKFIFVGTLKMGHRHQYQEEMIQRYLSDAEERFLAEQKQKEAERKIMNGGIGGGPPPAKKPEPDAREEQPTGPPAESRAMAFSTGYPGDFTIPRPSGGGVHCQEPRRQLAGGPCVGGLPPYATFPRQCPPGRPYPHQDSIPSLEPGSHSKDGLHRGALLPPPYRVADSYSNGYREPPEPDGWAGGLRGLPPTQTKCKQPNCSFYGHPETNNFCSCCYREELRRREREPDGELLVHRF
In a few lines:
as §1

For another assay, the target named is PRPF8 (UniProt Q6P2Q9). In a few lines:
as §1

A further assay has as its target T3, PSMD7 (UniProt P51665).
T3 sequence (whole entry): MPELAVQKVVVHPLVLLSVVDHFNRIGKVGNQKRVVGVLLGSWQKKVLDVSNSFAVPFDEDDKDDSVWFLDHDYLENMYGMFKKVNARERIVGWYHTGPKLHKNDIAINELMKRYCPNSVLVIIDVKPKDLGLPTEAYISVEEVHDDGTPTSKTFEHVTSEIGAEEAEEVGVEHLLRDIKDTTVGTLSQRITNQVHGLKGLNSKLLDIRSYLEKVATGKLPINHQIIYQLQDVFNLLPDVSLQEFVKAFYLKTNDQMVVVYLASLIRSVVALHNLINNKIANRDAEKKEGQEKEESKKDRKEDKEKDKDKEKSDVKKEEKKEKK
In a few lines: as §1

Another assay addresses UCHL1 (UniProt P09936). In a few lines: as §1
The target of the next assay is T4, UCHL3 (UniProt P15374).
T4 sequence (whole entry): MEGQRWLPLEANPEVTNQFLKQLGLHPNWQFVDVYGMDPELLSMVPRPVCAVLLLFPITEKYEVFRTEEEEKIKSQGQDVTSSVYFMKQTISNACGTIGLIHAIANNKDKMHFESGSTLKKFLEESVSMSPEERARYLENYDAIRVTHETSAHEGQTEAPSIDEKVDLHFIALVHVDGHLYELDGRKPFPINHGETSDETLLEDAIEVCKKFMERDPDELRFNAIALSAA
The method in brief: as §1

The next assay has as its target T5, UCHL5 (UniProt Q9Y5K5).
T5 sequence (whole entry): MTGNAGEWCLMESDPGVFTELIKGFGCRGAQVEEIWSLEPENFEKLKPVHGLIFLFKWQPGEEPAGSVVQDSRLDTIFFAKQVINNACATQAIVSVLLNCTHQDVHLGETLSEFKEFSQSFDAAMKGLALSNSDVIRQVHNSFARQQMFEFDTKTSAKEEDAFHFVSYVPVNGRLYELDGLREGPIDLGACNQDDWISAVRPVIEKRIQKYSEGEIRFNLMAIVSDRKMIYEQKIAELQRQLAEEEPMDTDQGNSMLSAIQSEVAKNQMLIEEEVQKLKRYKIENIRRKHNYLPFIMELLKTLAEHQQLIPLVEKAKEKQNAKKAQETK
In a few lines: as §1

The target of another assay is USP10 (UniProt Q14694). The method in brief: as §1
Sequence of USP10 (Q14694 whole entry): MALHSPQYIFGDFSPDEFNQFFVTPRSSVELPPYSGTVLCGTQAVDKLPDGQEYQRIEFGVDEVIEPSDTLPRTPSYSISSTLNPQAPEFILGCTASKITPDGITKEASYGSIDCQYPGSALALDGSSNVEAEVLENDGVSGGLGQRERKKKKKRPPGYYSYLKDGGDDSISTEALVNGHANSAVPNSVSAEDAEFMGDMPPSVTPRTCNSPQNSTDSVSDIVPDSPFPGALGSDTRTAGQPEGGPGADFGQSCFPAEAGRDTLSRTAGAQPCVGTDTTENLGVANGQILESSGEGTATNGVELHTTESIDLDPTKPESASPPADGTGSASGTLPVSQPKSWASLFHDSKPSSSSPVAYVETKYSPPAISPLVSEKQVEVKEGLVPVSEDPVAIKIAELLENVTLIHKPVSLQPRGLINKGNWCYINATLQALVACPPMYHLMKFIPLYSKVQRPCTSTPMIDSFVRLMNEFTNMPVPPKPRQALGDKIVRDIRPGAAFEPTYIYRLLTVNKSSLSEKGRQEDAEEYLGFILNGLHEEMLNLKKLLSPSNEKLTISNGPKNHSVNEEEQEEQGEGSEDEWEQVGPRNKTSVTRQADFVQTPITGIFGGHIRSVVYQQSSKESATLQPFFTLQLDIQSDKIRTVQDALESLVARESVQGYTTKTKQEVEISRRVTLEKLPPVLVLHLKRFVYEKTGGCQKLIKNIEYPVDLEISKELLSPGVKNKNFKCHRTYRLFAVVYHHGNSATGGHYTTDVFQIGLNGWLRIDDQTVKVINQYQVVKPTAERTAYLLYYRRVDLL
For a further assay, the target named is T6, USP15 (UniProt Q9Y4E8).
T6 sequence (whole entry): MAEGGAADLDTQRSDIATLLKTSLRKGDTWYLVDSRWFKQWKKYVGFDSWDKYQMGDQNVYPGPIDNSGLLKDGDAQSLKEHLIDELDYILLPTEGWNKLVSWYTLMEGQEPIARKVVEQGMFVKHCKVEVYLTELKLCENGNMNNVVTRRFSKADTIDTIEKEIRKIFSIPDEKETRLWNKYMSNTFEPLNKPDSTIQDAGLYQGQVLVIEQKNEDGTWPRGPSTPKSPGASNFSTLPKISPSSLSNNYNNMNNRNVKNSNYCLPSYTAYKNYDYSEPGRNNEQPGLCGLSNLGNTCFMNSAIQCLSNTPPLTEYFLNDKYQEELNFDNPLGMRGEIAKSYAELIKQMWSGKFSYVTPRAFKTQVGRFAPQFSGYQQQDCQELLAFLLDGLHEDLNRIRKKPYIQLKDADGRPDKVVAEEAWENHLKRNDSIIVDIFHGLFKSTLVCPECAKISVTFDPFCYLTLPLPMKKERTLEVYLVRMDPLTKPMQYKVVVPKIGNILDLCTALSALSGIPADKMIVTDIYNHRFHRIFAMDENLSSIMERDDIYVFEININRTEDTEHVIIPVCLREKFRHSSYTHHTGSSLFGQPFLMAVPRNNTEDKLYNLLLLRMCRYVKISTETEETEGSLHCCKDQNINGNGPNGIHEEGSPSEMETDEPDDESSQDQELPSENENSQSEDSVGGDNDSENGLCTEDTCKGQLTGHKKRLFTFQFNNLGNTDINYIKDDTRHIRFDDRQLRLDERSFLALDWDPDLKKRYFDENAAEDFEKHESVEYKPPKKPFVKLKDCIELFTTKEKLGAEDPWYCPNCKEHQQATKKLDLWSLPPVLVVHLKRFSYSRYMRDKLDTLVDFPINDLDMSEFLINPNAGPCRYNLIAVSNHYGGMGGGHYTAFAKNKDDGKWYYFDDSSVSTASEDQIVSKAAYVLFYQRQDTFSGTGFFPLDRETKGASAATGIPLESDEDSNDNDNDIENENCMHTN
In a few lines:
as §1

A further assay addresses USP16 (UniProt Q9Y5T5). The method in brief:
as §1

Sequence of USP16 (Q9Y5T5 whole entry, looked up): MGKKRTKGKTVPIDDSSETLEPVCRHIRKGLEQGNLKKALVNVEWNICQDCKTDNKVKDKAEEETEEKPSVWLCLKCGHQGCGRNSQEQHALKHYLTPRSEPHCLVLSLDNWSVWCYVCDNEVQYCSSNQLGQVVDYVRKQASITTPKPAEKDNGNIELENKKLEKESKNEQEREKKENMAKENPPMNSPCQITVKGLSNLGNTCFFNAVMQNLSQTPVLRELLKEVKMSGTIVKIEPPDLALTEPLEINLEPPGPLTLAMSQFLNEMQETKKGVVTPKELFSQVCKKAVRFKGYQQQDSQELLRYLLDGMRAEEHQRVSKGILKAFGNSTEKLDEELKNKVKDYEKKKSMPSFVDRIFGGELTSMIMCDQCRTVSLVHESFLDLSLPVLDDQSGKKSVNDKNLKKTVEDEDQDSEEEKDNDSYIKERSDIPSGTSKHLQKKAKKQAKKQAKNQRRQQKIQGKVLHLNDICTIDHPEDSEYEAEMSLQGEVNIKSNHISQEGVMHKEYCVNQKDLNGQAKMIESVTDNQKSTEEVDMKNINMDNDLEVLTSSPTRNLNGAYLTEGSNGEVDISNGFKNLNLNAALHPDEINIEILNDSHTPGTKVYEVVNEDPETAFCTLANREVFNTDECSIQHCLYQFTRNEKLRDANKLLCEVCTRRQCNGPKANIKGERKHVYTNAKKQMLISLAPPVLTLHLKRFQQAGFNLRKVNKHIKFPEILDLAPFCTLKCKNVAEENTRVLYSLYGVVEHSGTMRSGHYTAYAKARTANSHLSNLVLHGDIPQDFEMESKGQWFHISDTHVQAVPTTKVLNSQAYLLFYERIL
Sequence of UCHL1 (P09936 whole entry, looked up): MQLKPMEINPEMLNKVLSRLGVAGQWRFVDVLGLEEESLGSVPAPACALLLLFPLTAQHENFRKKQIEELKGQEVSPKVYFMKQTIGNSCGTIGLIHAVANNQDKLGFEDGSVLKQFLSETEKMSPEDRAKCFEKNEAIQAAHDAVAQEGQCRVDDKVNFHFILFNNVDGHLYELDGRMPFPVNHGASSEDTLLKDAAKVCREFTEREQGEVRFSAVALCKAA

As for `O=C(CCl)NCc1ccc(N2CCOCC2)nc1`, the “log2 ratio of Biotin-Ahx-Ub-VS probe labelling” value with OTUD6B was -0.139; with OTUD7B, -0.502; in the assay with PRPF8, -0.0538; with PSMD7, -0.249; with UCHL1, -1.45 (active); in the assay with UCHL3, 0.0731. For the same compound, the “log2 ratio of Biotin-Ahx-Ub-VS probe labelling” value is -0.235 with UCHL5, -0.0833 with USP10, -0.285 with USP15 and -0.342 with USP16.
